From PubChem BioAssay (NCATS)
Records with an inconclusive call do not appear. Where a call stands in place of a potency, no number is given. Activity calls are given as the source filed them. Unless noted, calls follow the shape of the full dose curve. Square brackets hold non-standard residues; d marks the D form. Peptide text beside a SMILES is read from it. Nle = CCCC[C@H](N)C(=O)O

Tests used:
[1] = Confirmatory qHTS for VERO E6 Cytotoxicity Assay: Counterscreen for SARS-CoV-2 CPE Assay (AID 1508605); also: nearly all actives have a fitted effect of over 60% in size; also: potency is read from the fitted curve at half-maximal effect
[2] = Confirmatory qHTS for activators (rescue) of SARS-CoV-2 Cytopathic Effect (CPE) (AID 1508606); also: nearly all actives have a fitted effect of over 70% in size; also: potency is read from the fitted curve at half-maximal effect
[3] = VSVG counterscreen qHTS to identify inhibitors of SARS-CoV-2 cell entry (AID 1645847); also: potency is read from the fitted curve at half-maximal effect; nearly all actives have a fitted effect of over 65% in size
Outline: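 HEK293-ACE2 cells (Expi293F stably expressing human ACE2) were pretreated with compound for 1 h at 37 °C, then infected with MLV-based VSV-G pseudotyped particles for 48 h. Luciferase luminescence was normalized to VSV-G PP and bald PP wells.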

[4] = NCATS anti-infectives library activity on HEK293 viability as a counter-qHTS vs the C. elegans viability qHTS (AID 1745854; active = well fitted curve in the direction sought with a large enough effect; an effect the other way counts as inactive or inconclusive;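 also: potency is read from the fitted curve at half-maximal effect; HEK293 cells exposed to compounds for 24 hr before the viability read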)
Outline: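 Compounds were acoustically plated (several concentrations, 1:5, final up to 41.7 uM), then 1500 HEK293 cells added per well and incubated 24 hr at 37C, 5% CO2. CellTiter-Glo was added and luminescence read after 10 min.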

[5] = NCATS anti-infectives library activity on the primary C. elegans qHTS viability assay (AID 1745855); also: potency is read from the fitted curve at half-maximal effect
Outline: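 Viability read-out is GFP fluorescence of PE254-GFP-FLuc C. elegans, measured by laser cytometry (488 nm) at day 0, 3 and 7. Ten L1 worms per well were incubated 7 days at 21 °C with compounds and bacterial capsules in S medium.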

[6] = Confirmatory qHTS to identify inhibitors of SARS-CoV-2 cell entry (AID 1645844); also: potency is read from the fitted curve at half-maximal effect; nearly all actives have a fitted effect of over 45% in size
Outline: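 Luminescence from a luciferase reporter, read 48 hr after pseudotyped-particle addition, gives entry signal, normalised to spike-bearing PP wells and bald PP lacking fusion protein wells. Cells are Expi293F stably expressing human ACE2, compound-pretreated 1 hr.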

[7] = target: Calcium and integrin-binding protein 1 (Homo sapiens) (UniProt Q99828); assay: Primary qHTS for Identification of Calcium Integrin Binding Protein 1 (CIB1) Competitor (AID 1508620; active = well fitted curve in the direction sought with a large enough effect; an effect the other way counts as inactive or inconclusive;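 also: GST tagged CIB1 binding a fluorescein labelled alphaIIb integrin peptide tracer; top concentration of the series differs between compounds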)
Outline: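 CIB1-GST (1 uM final) and compound incubated 15 min at room temperature before adding FITC-alphaIIb peptide tracer (100 nM final). Competition for binding read by fluorescence polarization (ex 480, em 540) after another 15 min at room temperature.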

[8] = Primary qHTS for small molecule stabilizers of the endoplasmic reticulum resident proteome: Secreted ER Calcium Modulated Protein (SERCaMP) assay (AID 1508630; active = well fitted curve in the direction sought with a large enough effect; an effect the other way counts as inactive or inconclusive)
Outline: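 GLuc-SERCaMP-expressing SH-SY5Y cells, pretreated 16 h with compound, are challenged with thapsigargin to empty ER calcium stores; after 4 h, coelenterazine is added directly to the medium and luminescence is imaged.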

Calcium and integrin-binding protein 1 (Homo sapiens), sequence (Q99828 whole entry, looked up): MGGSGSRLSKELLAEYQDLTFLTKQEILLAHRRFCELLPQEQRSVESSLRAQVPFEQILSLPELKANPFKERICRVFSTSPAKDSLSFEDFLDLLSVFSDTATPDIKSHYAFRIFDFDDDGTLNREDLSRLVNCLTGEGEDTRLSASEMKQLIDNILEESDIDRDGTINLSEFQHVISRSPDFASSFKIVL

CC(=O)c1c(OCCN2CCCCC2)c(OCCC(C)c2ccc(F)cc2)c2oc(C)nc2c1C (stereo unspecified)
Potency [1]: inactive | Potency [2]: 10 µM (active)

CCN(CC)CCN(Cc1ccc(-c2ccc(C(F)(F)F)cc2)cc1)C(=O)Cn1c(SCc2ccc(F)cc2)nc(=O)c2c1CCC2
Potency [1]: 10 µM (active)

CCN(CC)CC1CCN(c2ncc3ncnc(Nc4ccc(F)c(Cl)c4)c3n2)CC1
Potency [1]: 11.2 µM (active) | Potency [2]: inactive

Cc1nnc(-c2ccc(-c3ccc(C(=O)Nc4ccc(O)c(N5CCN(C)CC5)c4)cc3)c(C)c2)o1
Potency [1]: inactive | Potency [2]: 8.91 µM (active)

COc1ccc(NS(=O)(=O)c2sc3ccc(Cl)cc3c2C)cc1N1CCNCC1
Potency [1]: inactive | Potency [2]: 10 µM (active)

COc1ccc2sc(NC(c3ccc(OC(F)F)cc3)c3ccc4cccnc4c3O)nc2c1 (stereo unspecified)
Potency [1]: 0.708 µM (active)

NC(=O)c1cnc(N[C@@H]2CCCC[C@@H]2N)nc1Nc1cccc(-n2nccn2)c1
Potency [1]: inactive

COc1ccc2c(c1)CN(C(=O)CCN1CCC(Cc3ccccc3)CC1)CCS2
Potency [1]: inactive | Potency [2]: 4.92 µM (active)

C=C1Cc2c(Cl)cc3[nH]c4c5c3c2[C@@]2(O)[C@@H]1C[C@@H]2C(C)(C)O[C@H]5C1CC[C@@]2(O)[C@@]35O[C@@H]3[C@H]3OC(C)(C)[C@H]3O[C@H]5CC[C@]2(C)[C@@]41C (stereo partly specified)
Potency [1]: inactive

CCc1ccccc1OC[C@@H](O)CN[C@H]1CCCc2ccccc21
Potency [1]: inactive

CC1(C)CC[C@]23CO[C@@]4(CCC5[C@@]6(C)CC[C@H](O[C@@H]7OC[C@H](O[C@@H]8O[C@H](CO)[C@@H](O)[C@H](O)[C@H]8O[C@@H]8OC[C@@H](O)[C@H](O)[C@H]8O)[C@H](O)[C@H]7O[C@@H]7O[C@H](CO)[C@@H](O)[C@H](O)[C@H]7O)[C@@](C)(CO)C6CC[C@@]5(C)[C@]4(C)C[C@H]2O)[C@@H]3C1 (stereo partly specified)
Potency [1]: 3.03 µM (active) | Potency [2]: inactive

COc1ccc2c(c1)[C@]1(C[C@H]1c1ccc3c(/C=C/c4ccc(CN5C[C@@H](C)O[C@@H](C)C5)cc4)n[nH]c3c1)C(=O)N2
Potency [1]: inactive

C[C@@H]1CN(CC(=O)N2CC(C)(C)c3ncc(Cc4ccc(F)cc4)cc32)[C@@H](CN2CCOC[C@H]2C)CN1
Potency [1]: inactive

CO[C@H]1/C=C\C=C(\C)C(=O)NC2=CC(=O)C(NCCN(C)C)=C(C[C@@H](C)C[C@H](OC)[C@H](O)[C@@H](C)/C=C(/C)[C@@H]1OC(N)=O)C2=O
Potency [1]: 5.62 µM (active)

COc1cc(NC(=O)Nc2cccc(CNC(=O)O[C@H]3CCOC3)c2)ccc1-c1cnco1
Potency [1]: inactive | Potency [2]: inactive

CCCc1cc(C)[nH]c(=O)c1CNC(=O)c1cc(-c2ccnc(N3CCN(C)CC3)c2)cc2c1cnn2C(C)C
Potency [1]: inactive

CN(C)CCN(Cc1ccccc1)C(=O)c1cc(-c2ccc(F)cc2)n2nc(C(C)(C)C)cc2n1
Potency [1]: inactive | Potency [2]: inactive

CCC[C@@H](NC(=O)N1C(=O)C(CC)(CC)[C@@H]1Oc1ccc(C(=O)N2CCN(C)CC2)cc1)c1ccc2c(c1)OCO2
Potency [1]: inactive | Potency [2]: 11.2 µM (active)

COC(=O)CC[C@@H](C)C1CCC2C3CCC4C[C@H](OC(C)=O)CCC4(C)C3C[C@H](O)C21C (stereo partly specified)
Potency [1]: inactive

COc1cc(N(C)CCN(C)C)c(N)cc1Nc1nccc(-c2cn(C)c3ccccc23)n1
Potency [1]: inactive

COc1ccccc1N1CCN(CC[C@@](C)(C(=O)C2CCCCC2)c2ccccc2)CC1
Potency [1]: inactive | Potency [2]: 10 µM (active)

CCCC[C@@H](C=O)NC(=O)[C@H](CC(C)C)NC(=O)[C@H](CC(C)C)NC(C)=O (Ac-Leu-Leu-[Nle]-aldehyde)
Potency [1]: inactive | Potency [2]: 2 µM (active)

CCOc1ccc(-c2nc(-c3cccc4c3CCC4NCCO)no2)cc1OCC (stereo unspecified)
Potency [1]: inactive | Potency [2]: 11.2 µM (active)

CC/C(=C(/CC)c1ccc(O)c(CN(CC)CC)c1)c1ccc(O)c(CN(CC)CC)c1
Potency [1]: inactive | Potency [2]: 8.91 µM (active)

Nc1ncnc2c1c(-c1ccc(Oc3ccccc3)cc1)nn2[C@@H]1CCCNC1
Potency [1]: 8.91 µM (active) | Potency [2]: inactive

CCC(C)CNCC(=O)N1CCc2sccc2C1COc1cccc(C)c1 (stereo unspecified)
Potency [1]: inactive

CC[C@H](NC(=O)[C@H](CS(=O)(=O)CC1CC1)N[C@@H](c1ccc(F)cc1)C(F)(F)F)C(=O)C(=O)NC1CC1
Potency [3]: 10.8 µM (active)

Cc1cccc(/C=N/Nc2cc(N3CCOCC3)nc(OCCc3ccccn3)n2)c1
Potency [3]: 7.64 µM (active)

COC(=O)[C@]1(C)CC[C@]2(C)CC[C@]3(C)C4=CC=C5C(=CC(=O)C(O)=C5C)[C@]4(C)CC[C@@]3(C)[C@@H]2C1
Potency [1]: 1.01 µM (active) | Potency [4]: 1.12 µM (active) | Potency [5]: 9.16 µM (active)

OC1CCC(Oc2cccc3cnc(Nc4ccc5nc[nH]c5c4)nc23)CC1 (stereo unspecified)
Potency [6]: 0.482 µM (active) | Potency [3]: 0.341 µM (active)

Oc1cccc2cc(N3CCNCC3)cnc12
outcome [7]: inactive

CC(=O)O[C@@H]1C[C@@]2(C)C(c3ccoc3)C[C@H]3O[C@]32[C@]2(C)C(=O)C(O)=C3C(C)(C)C(=O)C=C[C@]3(C)C12 (stereo partly specified)
outcome [8]: inactive

COc1ccc(/C=C/C(=O)N2CC3C[C@@H](C2)Cn2c3cccc2=O)cc1OC
outcome [8]: inactive

Cn1c(-c2ccccc2)c(P(=S)(c2ccccc2)c2ccccc2)c2ccccc21
outcome [7]: inactive
